# From PubChem BioAssay (NCATS)
# Several values for one entry are separate records, joined by “and”; a condition that tells them apart may be missing. Equal values may be shown once. Unmarked numbers belong to inactive results. Records with an inconclusive call do not appear. Activity calls are given as the source filed them. Unless noted, calls follow the shape of the dose curve; as a rule, active = well fitted curve in either direction with a large enough effect (not every such curve was filed as active); inconclusive = small, poorly fitted or top-dose-only effect, or another doubt; inactive = flat fitted curve, though single readings scatter. Residues, ends and D or L forms follow the SMILES beside them.
# Key:
# [1] = target: Lysosomal acid glucosylceramidase (Homo sapiens) (UniProt P04062); experiment: Glucocerebrosidase-p2 (AID 348; in the data active = potency below about 10 µM; also: potency is read from the fitted curve at half-maximal effect); conditions: purified GBA, blue fluorogenic substrate, 40 min
# Sequence of Lysosomal acid glucosylceramidase (Homo sapiens) (P04062 whole entry, looked up): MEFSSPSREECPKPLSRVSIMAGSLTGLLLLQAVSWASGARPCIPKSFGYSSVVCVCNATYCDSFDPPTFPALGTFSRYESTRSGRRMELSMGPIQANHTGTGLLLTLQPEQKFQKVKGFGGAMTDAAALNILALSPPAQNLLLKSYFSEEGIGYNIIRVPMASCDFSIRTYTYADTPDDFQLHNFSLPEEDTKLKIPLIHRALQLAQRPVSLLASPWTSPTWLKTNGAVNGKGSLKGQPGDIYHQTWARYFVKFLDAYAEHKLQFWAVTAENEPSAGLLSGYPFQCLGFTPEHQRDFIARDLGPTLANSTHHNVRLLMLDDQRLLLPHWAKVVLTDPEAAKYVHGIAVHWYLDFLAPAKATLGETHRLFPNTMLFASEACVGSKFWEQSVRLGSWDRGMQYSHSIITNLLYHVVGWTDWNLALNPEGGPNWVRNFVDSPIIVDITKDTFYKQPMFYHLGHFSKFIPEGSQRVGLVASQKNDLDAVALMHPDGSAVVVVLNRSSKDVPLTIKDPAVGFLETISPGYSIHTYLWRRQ
# Method in brief: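 Compounds titrated from 0.6 nM upwards against 0.2 nM enzyme in pH 5.9 citric acid/KH2PO4, taurocholate, tween-20; blue fluorogenic substrate 80 uM, 40 min room temperature, stopped and read Ex 365/Em 440 for AC50.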
# [2] = AP1 Signaling Pathway (AID 357); conditions: ME-180 AP-1-bla reporter, EGF-induced, beta-lactamase ratio, 5 h; at 7.69 µM (top of the series) unless noted;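 also: ME-180 reporter cells stimulated with EGF at its EC50 level; % is scaled to controls: 0 for no effect and ±100 for the full control effect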
# Method in brief: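 Read-out was the 460nm/530nm emission ratio (excitation 405nm) after CCF4 loading for 2.5 hours at room temperature. Cells carried an AP-1-driven beta-lactamase reporter, were stimulated with EC50 EGF plus compound for 5 hours, and AC50 values came from titrations.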
# [3] = target: Cytochrome P450 1A2 (Homo sapiens) (UniProt P05177); experiment: p450-cyp1a2 (AID 410; calls by dose curve; also: potency is read from the fitted curve at half-maximal effect;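 as to activity change, negative = inhibition: -100% = full effect of reference inhibitor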); conditions: recombinant CYP1A2, luciferin-ME demethylation, luminescence; series mostly up to 11.4 µM
# Sequence of Cytochrome P450 1A2 (Homo sapiens) (P05177 whole entry, looked up): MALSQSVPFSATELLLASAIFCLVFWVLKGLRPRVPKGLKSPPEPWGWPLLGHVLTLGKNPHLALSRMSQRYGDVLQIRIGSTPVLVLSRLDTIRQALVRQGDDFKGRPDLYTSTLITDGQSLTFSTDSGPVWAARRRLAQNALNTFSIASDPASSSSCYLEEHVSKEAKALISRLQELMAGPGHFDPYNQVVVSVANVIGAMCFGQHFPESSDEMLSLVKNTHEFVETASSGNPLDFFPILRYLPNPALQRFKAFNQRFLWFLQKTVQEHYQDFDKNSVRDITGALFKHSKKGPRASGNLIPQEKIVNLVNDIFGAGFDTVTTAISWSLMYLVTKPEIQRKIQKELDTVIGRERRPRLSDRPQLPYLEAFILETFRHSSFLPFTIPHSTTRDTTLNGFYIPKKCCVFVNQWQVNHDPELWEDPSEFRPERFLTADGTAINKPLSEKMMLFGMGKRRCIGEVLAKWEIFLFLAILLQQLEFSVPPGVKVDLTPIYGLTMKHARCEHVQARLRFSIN
# Method in brief: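 Inhibition was calculated relative to 57 uM furafylline (full inhibition). The reaction used human CYP1A2 at 20nM with Luciferin-ME at its Km, 100uM, driven by an NADPH-regenerating system for 60 min at room temperature.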
# [4] = NFAT Signaling Pathway (AID 444); conditions: Jurkat NFAT-bla M1, carbachol, beta-lactamase ratio, 5 h; at 7.69 µM (top of the series) unless noted;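 also: carbachol stimulus at about its EC50 of 1 µM final; % is scaled to controls: 0 for no effect and ±100 for the full control effect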
# Method in brief: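 Jurkat cells with NFAT-driven β-lactamase reporter and co-expressed M1 receptor, stimulated with carbachol (final 1 uM, ~EC50), compound titration, 5 h at 37 °C. CCF4 loaded 1 h at RT; 460/530 nm ratio gave %activity and AC50.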
# [5] = Stat Signaling Pathway (AID 446); conditions: ME-180 (cervical carcinoma) SIE beta-lactamase reporter, IL-6 stimulated, 5 h; at 7.69 µM (top of the series) unless noted;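 also: ME-180 cervical cancer cells given 40 pM IL-6 alongside compound; SIE-controlled beta-lactamase reporter measured as 460/530 nm FRET emission ratio; % is scaled to controls: 0 for no effect and ±100 for the full control effect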
# Method in brief: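 IL-6/STAT signaling read in ME-180 cells via an SIE beta-lactamase reporter. Stimulus was 40 pM IL-6 (its AC50) for 5 hrs, so both activation and inhibition register.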
# [6] = target: Glucocorticoid receptor (Homo sapiens) (UniProt P04150); experiment: GR-GFP Redistribution (AID 450;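 active = compounds whose dose series gives a full or clear partial fitted curve of increased nuclear translocation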; also: potency is read from the fitted curve at half-maximal effect); conditions: U2OS GR-GFP nuclear translocation, laser cytometry, 2 h
# Sequence of Glucocorticoid receptor (Homo sapiens) (P04150 whole entry, looked up, the tested form may be a part): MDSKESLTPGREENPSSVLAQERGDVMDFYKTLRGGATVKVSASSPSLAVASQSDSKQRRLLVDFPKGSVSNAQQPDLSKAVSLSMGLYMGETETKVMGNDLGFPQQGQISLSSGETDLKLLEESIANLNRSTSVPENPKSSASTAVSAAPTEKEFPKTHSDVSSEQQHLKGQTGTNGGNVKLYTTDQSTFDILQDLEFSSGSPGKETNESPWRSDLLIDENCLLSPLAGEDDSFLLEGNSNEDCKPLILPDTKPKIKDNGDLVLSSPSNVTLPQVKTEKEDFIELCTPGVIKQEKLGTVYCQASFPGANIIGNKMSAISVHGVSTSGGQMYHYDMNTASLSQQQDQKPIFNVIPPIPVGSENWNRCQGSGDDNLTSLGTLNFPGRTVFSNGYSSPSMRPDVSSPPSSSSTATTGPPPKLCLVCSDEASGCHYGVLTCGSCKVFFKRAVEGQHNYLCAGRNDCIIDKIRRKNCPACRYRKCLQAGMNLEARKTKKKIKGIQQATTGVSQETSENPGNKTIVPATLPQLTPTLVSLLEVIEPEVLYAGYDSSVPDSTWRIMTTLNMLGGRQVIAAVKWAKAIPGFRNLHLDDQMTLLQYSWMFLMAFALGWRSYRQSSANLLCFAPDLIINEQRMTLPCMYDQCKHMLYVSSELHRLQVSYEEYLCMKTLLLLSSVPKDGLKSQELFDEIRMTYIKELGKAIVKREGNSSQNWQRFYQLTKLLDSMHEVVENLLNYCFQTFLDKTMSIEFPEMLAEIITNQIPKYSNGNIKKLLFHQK
# [7] = target: Glucocorticoid receptor (Homo sapiens) (UniProt P04150); experiment: GR-EFC Redistribution (AID 451; calls by dose curve; also: potency is read from the fitted curve at half-maximal effect); conditions: CHO-K1 GR-EFC translocation, beta-gal luminescence, 2 h
# Method in brief: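 CHO-K1 cells expressing nuclear EA and GR-ED fragments of b-gal; compounds titrated up to 46 uM final, 2 h at 37 C. GR nuclear translocation read as complemented b-gal luminescence after 1 h RT detection.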
# [8] = target: Mitogen-activated protein kinase 10 (Mus musculus) (UniProt Q61831); experiment: JNK3 AlphaScreen Assay (AID 530); conditions: JNK3 lysate, c-Jun phosphorylation; series mostly up to 11.4 µM;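 also: kinase came from lysate of stimulated human HepG2 cells; signal reports phosphorylation of biotinylated GST-cJun 1-79 at Ser73 with 10 µM ATP; % is scaled to controls: 0 for no effect and ±100 for the full control effect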
# Method in brief: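 qHTS format: compounds tested as titrations against IL-1beta/TNF-alpha-activated HepG2 lysate JNK3 with biotin-GST-cJun substrate and 10 uM ATP at room temperature. Loss of anti-phospho-cJun AlphaScreen signal indicates inhibition.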
# [9] = target: 3',5'-cyclic-AMP phosphodiesterase 4B (Homo sapiens) (UniProt Q07343); experiment: qHTS Assay for Inhibitors of PDE-IV (AID 607; active = well fitted activation curve with a large enough effect in the main read-out, with a control signal flat, not every such curve was filed as active; also: % of control where 0% means no effect); conditions: HEK293 ACTOne CNG channel cells, membrane potential fluorescence; series mostly up to 22.9 µM
# Sequence of 3',5'-cyclic-AMP phosphodiesterase 4B (Homo sapiens) (Q07343 whole entry, looked up): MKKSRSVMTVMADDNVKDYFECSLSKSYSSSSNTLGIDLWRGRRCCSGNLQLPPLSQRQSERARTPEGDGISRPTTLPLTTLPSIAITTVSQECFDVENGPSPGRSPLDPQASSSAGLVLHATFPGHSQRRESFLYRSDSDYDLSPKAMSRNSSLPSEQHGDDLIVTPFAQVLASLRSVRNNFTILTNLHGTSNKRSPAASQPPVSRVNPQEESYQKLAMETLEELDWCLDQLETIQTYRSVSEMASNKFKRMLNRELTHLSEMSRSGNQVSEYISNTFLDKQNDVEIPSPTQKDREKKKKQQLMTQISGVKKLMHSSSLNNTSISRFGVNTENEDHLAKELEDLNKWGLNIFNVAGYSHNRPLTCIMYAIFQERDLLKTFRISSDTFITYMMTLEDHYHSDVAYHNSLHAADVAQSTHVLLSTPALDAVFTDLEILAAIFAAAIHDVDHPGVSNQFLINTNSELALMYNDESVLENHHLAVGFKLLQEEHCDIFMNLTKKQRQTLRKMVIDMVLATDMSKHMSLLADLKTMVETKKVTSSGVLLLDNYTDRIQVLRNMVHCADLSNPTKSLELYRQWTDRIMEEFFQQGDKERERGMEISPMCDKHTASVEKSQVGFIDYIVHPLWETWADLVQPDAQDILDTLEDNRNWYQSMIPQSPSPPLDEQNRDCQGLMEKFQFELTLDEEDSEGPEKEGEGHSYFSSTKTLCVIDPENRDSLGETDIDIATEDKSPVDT
# Method in brief: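 Live HEK293 cells with a modified cyclic nucleotide-gated (CNG) channel report intracellular cAMP via membrane-potential dye fluorescence (ex 535/em 590 nm). Endogenous PDE-IV was targeted. Compounds were tested at up to 22.9 uM final; RO 20-1724 100 uM served as control.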
Structure (SMILES),Potency [1] [µM],"activity change, negative = inhibition [2]","activity change, negative = inhibition [3]","activity change, negative = inhibition [4]","activity, negative = inhibition [5]",Potency [6] [µM],Potency [7] [µM],Potency [8],Potency [9],Potency [3]
O=C(O)c1ccc(OCc2ccccc2)c(Cl)c1,> 11.4,-4.15%,-3.2% [at 2.29 µM],2.05%,6.68%,> 46,> 9.22,inactive,inactive,–
NC(N)=N/N=C(\c1ccc(Cl)cc1)C1CC1,> 11.4,8.61%,–,-17.9%,-1.61%,> 46,> 9.22,inactive,inactive,0.794 µM (active)
Oc1cc(CN2COc3ccccc32)c(O)cc1CNC1CCCCC1,> 11.4,6.94%,–,-5.35%,0.916%,> 46,> 9.22,inactive,inactive,inactive
Cc1ccc(S(=O)(=O)Nc2ccccc2C(=O)c2ccc(C)c(C)c2)cc1,> 11.4,5.46%,–,2.8%,-2.64%,> 46,> 9.22,inactive,inactive,0.631 µM (active)
Nc1ncnc2c1ncn2C[C@@H](O)C(=O)O,> 11.4,8.44%,–,2.36%,-0.0646%,> 46,> 9.22,inactive,inactive,inactive
Cc1cc(N=Cc2c(CO)cnc(C)c2O)c(N=Cc2c(CO)cnc(C)c2O)cc1C.[Zn],> 11.4,-2.68%,-10.4% [at 2.29 µM],14.7%,7.49%,> 46,> 9.22,inactive,inactive,–
O=C(O)CCNc1ccccc1C(=O)O,> 11.4,-0.595%,–,4.52%,6.23%,> 46,> 9.22,inactive,inactive,inactive
O=C(O)c1ccccc1C(=O)Nc1cc2c(cc1Br)-c1ccccc1C2=O,> 11.4,-2.84%,–,10.3%,-5.27%,> 46,> 9.22,inactive,inactive,0.631 µM (active)
C[C@H](CCC(=O)O)[C@H]1CC[C@]2(C)[C@@H]3C(=O)C[C@H]4C(C)(C)[C@@H](O)CC[C@]4(C)[C@H]3C(=O)C[C@@]12C,> 11.4,4.2%,–,21.4%,8.37%,> 46,> 9.22,inactive,inactive,inactive
O=S(=O)(C[C@H](O)C(Cl)(Cl)Cl)NNc1ccccc1,> 11.4,-0.0496%,0.8% [at 2.29 µM],2.68%,5.12%,> 46,> 9.22,inactive,inactive,–
CN1CCN(c2nc3c(c(=O)n(C)c(=O)n3C)n2C)CC1,> 11.4,-1.63%,-16.8% [at 2.29 µM],1.71%,-1.51%,> 46,> 9.22,inactive,inactive,–
CC(=O)[C@@H](C)CCO[C@@]1(C)OCC[C@@H]1C,> 11.4,12.4%,–,6.23%,14.8%,> 46,> 9.22,inactive,inactive,inactive
O=C(O)CC1(CC(=O)O)Nc2ccccc2SC1=O,> 11.4,-1.59%,2% [at 2.29 µM],5.68%,2.07%,> 46,> 9.22,inactive,inactive,–
N[C@H](CO)C(=O)NCC(=O)O (HELM PEPTIDE1{[dS].G}$$$$V2.0),> 11.4,-4.49%,3.6% [at 2.29 µM],13.2%,13.6%,> 46,> 9.22,inactive,inactive,–
CC(C)c1ccc(/C=C2\C=C(c3ccc4ccccc4c3)OC2=O)cc1,> 11.4,-7.05%,-24.7% [at 2.29 µM],-17%,4.97%,> 46,> 9.22,inactive,inactive,–
N#CCCn1c(=O)c(-c2cccc(C#N)c2)nc2cnc(Oc3ccccc3)nc21,> 11.4,-17.5%,–,-7.09%,-3.8%,> 9.22,> 46,inactive,inactive,20 µM (active)
C[C@H]1[C@H](C)OC(=O)C[C@H](O)C[C@H](O)C[C@H](O)CC[C@H](O)[C@H](O)CC(=O)C[C@H](O)[C@H](C(=O)O)[C@H](O)C[C@H](O[C@@H]2O[C@@H](C)[C@H](O)[C@@H](N)[C@@H]2O)C=CC=CC=CC=CCCC=CC=C[C@@](C)(O)[C@H]1O,> 11.4,4.16%,–,2.48%,-6.26%,> 46,> 9.22,inactive,inactive,inactive
CN(C)CCCNc1cc(O)c2c(c1O)C(=O)c1ccccc1C2=O,> 11.4,9.25%,-23.1% [at 2.29 µM],23.5%,26%,> 46,> 9.22,inactive,inactive,–
O=C(CN1C(=O)c2ccccc2C1=O)NC1(C(=O)O)CCCC1,> 11.4,-5.19%,-2.1% [at 2.29 µM],-0.506%,7.15%,> 46,> 9.22,inactive,inactive,–
O=C(O)[C@H](Cc1ccc(O)c([N+](=O)[O-])c1)N1C(=O)c2ccccc2C1=O,> 11.4,0.441%,-17.9% [at 2.29 µM],11.4%,2.16%,> 46,> 9.22,inactive,inactive,–
O=C(O)CSc1nnc2c3ccccc3c3ccccc3c2n1,> 11.4,-9.84%,–,22.2%,10.3%,> 46,> 9.22,inactive,inactive,0.0794 µM (active)
CC(C)(C)CNCCO,> 11.4,-7.33%,6.2% [at 2.29 µM],4.1%,7.24%,> 46,> 9.22,inactive,inactive,–
O=C(O)CNc1ccc(C(=O)O)cc1,> 11.4,-2.61%,–,12.8%,6.8%,> 46,> 9.22,inactive,inactive,inactive
O=C(O)c1ccc([N+](=O)[O-])c(P(=O)(O)O)c1,> 11.4,-2.71%,–,12.7%,-0.293%,> 46,> 9.22,inactive,inactive,inactive
C#CCSc1n[nH]c(-c2ccco2)n1,> 11.4,-2.21%,–,15.4%,-3.07%,> 46,> 9.22,inactive,inactive,2 µM (active)
O=C(O)C1=C/C(=C(/c2ccccc2)c2cc(C(=O)O)c(O)c3ccccc23)c2ccccc2C1=O,> 11.4,1.91% and 8.74%,–,12% and -21.2%,2.38% and 8.71%,> 46,> 9.22,inactive,inactive,inactive
Nc1nc(N)nc(CCCc2nc(N)nc(N)n2)n1,> 11.4,-5.42%,–,6.45%,1.14%,> 46,> 9.22,inactive,inactive,inactive
Cc1nc2ccccc2nc1-c1ccc(N=[N+]([O-])c2ccc(-c3nc4ccccc4nc3C)cc2)cc1,> 11.4,6.31%,–,-3.33%,-5.62%,> 46,> 9.22,inactive,inactive,6.31 µM (active)
CC1=C(CC[C@H](C)CO)O[C@@H]2C[C@@H]3[C@H]4CC[C@H]5C[C@@H](O)CC[C@]5(C)[C@@H]4CC(=O)[C@@]3(C)[C@@H]12,> 11.4,12.3%,-21.1% [at 2.29 µM],-4.84%,-18.7%,> 46,> 9.22,inactive,inactive,–
Cc1cc(C)c(O)c(Cc2cccc(Cc3cc(C)cc(C)c3O)c2O)c1,> 11.4,0.471%,-14.7% [at 2.29 µM],11.9%,2.38%,> 46,> 9.22,inactive,inactive,–
